Screening data (PubChem)
An excerpt weighted towards active compounds, which were near 19% of everything screened.
DT40 TDP1 CPT = growth inhibition of DT40 Tdp1-/-;hTDP1 cells with camptothecin (screen for TDP1 inhibitors). chicken DT40 Tdp1-/-;hTDP1 cells + 20 nM CPT, ATP luminescence, 48 h. Potency, µM (highest dose often 46.2 µM), usual class: inhibitors. 12% of 420,000 active. AID 686979; note: nearly all actives have a fitted effect of over 55% in size
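Chicken DT40 Tdp1-/- cells stably complemented with human TDP1 were seeded at 400 cells/well in medium containing 20 nM camptothecin, exposed to pin-transferred compounds, and grown at 37 °C for at least 48 hr. Viability was read as ATP luminescence.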
VP16 counter = counter-screen for ROR gamma inhibitors: Gal4-VP16 reporter; 3.5% of 310,000 active; Drosophila S2 Gal4-VP16 UAS-luciferase, luminescence, 20 h; Potency, µM (top dose mostly 53.6 µM), hits mostly inhibitors; AID 2546;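 note: Gal4-VP16 expression switched on by copper sulfate through the metallothionein promoter; nearly all actives have a fitted effect of over 50% in size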
DT40 TDP1 no CPT = qHTS for Inhibitors of human tyrosyl-DNA phosphodiesterase 1 (TDP1): qHTS in cells in absence of CPT; DT40 Tdp1-/- hTDP1 cells, no CPT, ATP luminescence, 48 h; Potency, µM (doses to about 46.2 µM), most hits filed as inhibitors; 15% of 420,000 active; AID 686978, 2013; note: nearly all actives have a fitted effect of over 55% in size
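Growth kinetics read by CellTiter-Glo luminescence after ≥48 hr at 37 °C. Cells: DT40 Tdp1-/- stably carrying human TDP1, 400 per well, compound exposure in the absence of CPT (DMSO vehicle).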
RORgamma inh = inhibitors of mouse ROR gamma transcriptional activity; Drosophila S2 Gal4-RORgamma UAS-luciferase reporter, 20 h; Potency, µM (doses to about 53.6 µM), most hits filed as inhibitors; 5.4% of 310,000 active; P51450; note: nearly all actives have a fitted effect of over 60% in size
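Luciferase reporter read in Schneider cells carrying Gal4-RORγ (mouse) and UAS-Photinus luciferase; cells given compound 1 h before 700 uM copper sulfate induction, then incubated 20 h at ambient temperature.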
TDP1 inh = inhibitors of human tyrosyl-DNA phosphodiesterase TDP1; recombinant TDP1, AlphaScreen DNA substrate cleavage; 0.28% of 350,000 active; AID 485290; Potency, µM (series often up to 130 µM), actives largely listed as inhibitors; note: nearly all actives have a fitted effect of over 40% in size
Target sequence (Q9NUW8 whole entry, looked up): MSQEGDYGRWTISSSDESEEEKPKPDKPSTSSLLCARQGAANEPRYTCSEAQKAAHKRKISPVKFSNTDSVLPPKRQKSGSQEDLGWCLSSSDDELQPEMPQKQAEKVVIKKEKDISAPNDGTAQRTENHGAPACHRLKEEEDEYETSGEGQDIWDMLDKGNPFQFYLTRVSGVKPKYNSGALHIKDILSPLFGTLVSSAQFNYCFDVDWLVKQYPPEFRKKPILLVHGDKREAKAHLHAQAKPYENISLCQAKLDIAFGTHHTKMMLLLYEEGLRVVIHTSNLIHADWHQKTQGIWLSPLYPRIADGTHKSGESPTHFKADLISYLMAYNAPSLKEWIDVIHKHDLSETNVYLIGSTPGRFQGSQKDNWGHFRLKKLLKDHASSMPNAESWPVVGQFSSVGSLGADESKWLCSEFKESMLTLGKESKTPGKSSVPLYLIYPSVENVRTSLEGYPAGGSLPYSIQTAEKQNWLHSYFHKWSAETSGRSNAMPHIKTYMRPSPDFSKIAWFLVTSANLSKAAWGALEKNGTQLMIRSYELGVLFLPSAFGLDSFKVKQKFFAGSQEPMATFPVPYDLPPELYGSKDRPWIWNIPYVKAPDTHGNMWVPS
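Here, a 5' biotin and 3' phosphotyrosine-FITC DNA oligonucleotide reports Tdp1 activity: intact substrate bridges AlphaScreen beads, while cleavage leaves a 3' phosphate and drops signal. All incubations at room temperature.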
Each line names hits and unclear results; the compound was inactive in the other large screens. Calls come from the whole dose curve; as a rule, active = well fitted curve in the direction sought with a large enough effect; inconclusive = small, poorly fitted or top-dose-only effect, or another doubt; inactive = no such curve, though single readings can be large; an effect the other way counts as inactive or inconclusive.

O=C(O)[C@H](Cc1c[nH]c2ccccc12)Nc1ncccc1[N+](=O)[O-]	none (no result: TDP1 inh)
Cc1ccc(Cl)cc1-n1ncc2c(NNC(=O)c3ccco3)ncnc21	RORgamma inh inconclusive
Cc1cc(C)c(NC(=O)c2cc(S(=O)(=O)N3CCN(c4ccccc4F)CC3)ccc2F)c(C)c1	DT40 TDP1 CPT inconclusive, DT40 TDP1 no CPT 4.1µM (no result: VP16 counter, RORgamma inh)
CN(C)c1ncc2nc(-c3ccccc3)c(=O)n(Cc3ccc(F)cc3)c2n1	none (no result: TDP1 inh)
CSCCC(NS(=O)(=O)c1ccc2c(c1)OCCO2)C(=O)N(C)Cc1ccc(F)cc1 (stereo not given)	DT40 TDP1 CPT 23µM, DT40 TDP1 no CPT 13µM (no result: VP16 counter, RORgamma inh)
Cc1ccc(C(=O)Nc2cccc(S(=O)(=O)N3CCOCC3)c2)cc1[N+](=O)[O-]	DT40 TDP1 CPT 11.6µM, DT40 TDP1 no CPT inconclusive
COc1ccccc1NC(=O)Cn1nc(-c2ccc(C)cc2)c2c(c1=O)CCCC2	DT40 TDP1 CPT inconclusive, DT40 TDP1 no CPT inconclusive (no result: VP16 counter, RORgamma inh)
COc1ccc(C(=O)N2CCCc3ccccc32)cc1OC	none (no result: TDP1 inh)
CCOc1ccc(-n2ccnc2SCC(=O)Nc2cc(C)ccc2C)cc1	DT40 TDP1 CPT inconclusive, DT40 TDP1 no CPT inconclusive (no result: VP16 counter, RORgamma inh)
CCn1c(CNC(=O)c2ccc(OC)cc2)nnc1SC	none
Cn1nc(C(=O)NCC(c2cccs2)N2CCOCC2)c2ccccc2c1=O (stereo not given)	DT40 TDP1 CPT 25.9µM, DT40 TDP1 no CPT 16.4µM (no result: VP16 counter, RORgamma inh)
COc1cccc(NC(=S)/C(=C(\[O-])c2cc(C)n(-c3ccccc3F)c2C)[n+]2ccc(N(C)C)cc2)c1	DT40 TDP1 CPT 21µM, DT40 TDP1 no CPT 12µM
c1coc(-c2cc3nc(NCc4ccc5c(c4)OCO5)ccn3n2)c1	DT40 TDP1 CPT inconclusive (no result: VP16 counter, RORgamma inh, TDP1 inh)
CCN1CCN(CCC(=O)Nc2cccc(OC)c2)CC1	none
Cc1cc(C)n2c(nc3ccccc32)c1C(=O)NCc1ccccc1	none
CSCCC(NC(=O)COc1ccccc1)C(=O)OCC(=O)c1ccccc1 (stereo not given)	none (no result: VP16 counter, RORgamma inh, TDP1 inh)
CCC1CCCCN1S(=O)(=O)c1ccc(NC(=O)c2cc(=O)c3c(C)cc(C)cc3o2)cc1 (stereo not given)	DT40 TDP1 no CPT 14.6µM (no result: VP16 counter, RORgamma inh)
COc1ccc(S(=O)(=O)NC2CCCCC2)cc1C	none
COCc1c(C(=O)NCC(c2ccco2)N2CCCC2)oc2ccccc12 (stereo not given)	DT40 TDP1 no CPT inconclusive (no result: VP16 counter, RORgamma inh, TDP1 inh)
COC(=O)c1ccccc1NC1c2ccccc2C(=O)N1c1cccnc1 (stereo not given)	DT40 TDP1 CPT 15µM, DT40 TDP1 no CPT inconclusive, RORgamma inh inconclusive
Cn1c(=O)c2c(nc(N3CCCCCC3)n2CC(O)COc2ccccc2)n(C)c1=O (stereo not given)	DT40 TDP1 CPT 23µM, DT40 TDP1 no CPT 18µM
O=C(Nc1cc(S(=O)(=O)N2CCOCC2)ccc1N1CCCC1)c1cc(F)c(F)cc1Cl	none (no result: VP16 counter, RORgamma inh)
COc1ccccc1-c1nnc(NC(=O)CCS(=O)(=O)c2ccccc2)o1	DT40 TDP1 CPT 23µM, VP16 counter 10µM, DT40 TDP1 no CPT 18µM, RORgamma inh 10µM
C=CCOC(=O)C1=C(C)OC(N)=C(C#N)C1c1c(C)nn(-c2ccccc2)c1Cl (stereo not given)	DT40 TDP1 CPT inconclusive, DT40 TDP1 no CPT 9.2µM
N#Cc1cccc(N=c2ssnc2Cl)c1	DT40 TDP1 CPT 3.3µM, VP16 counter inconclusive, DT40 TDP1 no CPT 6.5µM, RORgamma inh inconclusive
Cc1cccc(C(=O)N2CCC(=O)N([C@H](COCc3cccc(C(F)(F)F)c3)Cc3ccccc3)CC2)c1	DT40 TDP1 CPT inconclusive, DT40 TDP1 no CPT 16µM
COc1cc2c3nnc(-c4ccc(F)cc4)c-3cn(Cc3cccc(C)c3)c2cc1OC	DT40 TDP1 CPT 1.8µM, VP16 counter 10µM, DT40 TDP1 no CPT 2.6µM, RORgamma inh inconclusive
N#CC(c1ccc(O)cc1)N1CCCCC1 (stereo not given)	none
COc1ccc(NC(=O)COc2ccc(N(C)S(=O)(=O)c3ccc(Cl)cc3)cc2)cc1	DT40 TDP1 no CPT inconclusive (no result: VP16 counter, RORgamma inh)
NCCCC[C@H](NC(=O)[C@@H]1CCCN1C(=O)[C@@H](N)CCCN=C(N)N)C(=O)N1CCC[C@H]1C(=O)N[C@@H](CCC(N)=O)C(=O)N[C@@H](CCC(N)=O)C(=O)N[C@@H](Cc1ccccc1)C(=O)O	none (no result: DT40 TDP1 CPT, DT40 TDP1 no CPT)
